MITF inh: human MITF inhibition, primary screen; O75030; AlphaScreen MITF homodimerization, bead proximity signal; inhibition, % at 2.6 µM; actives 0.91% (n = 650,000); in the data active means inhibition above about 50%;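 further: 0% = vehicle wells with protein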
FBW7 act: activators of human E3 ligase FBW7. Q969H0. AlphaScreen FBW7–phospho-cyclin E peptide binding, activator screen. normalized activity (activation), % at 26.1 µM. actives 0.13% (n = 650,000). AID 1259310; in the data active means normalized activity above about 1.9%;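 further: purified mutant Fbw7 with reduced substrate affinity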
TEAD-YAP block: TEAD-YAP interaction inhibition; HEK-TIYL cells, TEAD-Gal4/YAP UAS-luciferase luminescence; inhibition, % at 9.12 µM; actives 1.4% (n = 640,000); AID 1259422; in the data active means inhibition above about 32%;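 further: 0% = median of test compound wells and 100% = reference inhibitor wells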
GPR151 ag: human GPR151 activation | actives 1% (n = 650,000) | PathHunter beta-arrestin GPR151 cells, luminescence | activation, % at 11.2 µM | Q8TDV0; in the data active means activation above about 4.9%;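 further: 0% = median of compound wells and 100% = cells with positive control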
GPR151 conf act: confirmation of human GPR151 activators. shares compounds with GPR151 ag. GPR151 PathHunter beta-arrestin cells, luminescence, 90 min; % of EA-reagent control over plate median. activation, % at 11.2 µM. 6,700 tested, under 10 active. AID 1508609;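 active means mean percent activation across replicates above the confirmation screen cutoff of 4.91%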
GPR119 ag: activates human GPR119 in a GPR151 counter-screen; shares compounds with GPR151 ag; GPR119 PathHunter beta-arrestin cells, luminescence, 90 min; 0 = compound-well median, 100 = enzyme-acceptor control; activation, % at 11.2 µM; actives 0.3% (n = 6,700);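 active means mean percent activation in the counterscreen above 29.09%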;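 further: counterscreen on off-target GPR119 to flag nonselective hits from the GPR151 activator screen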
Target sequence (Q8TDV5 whole entry, looked up): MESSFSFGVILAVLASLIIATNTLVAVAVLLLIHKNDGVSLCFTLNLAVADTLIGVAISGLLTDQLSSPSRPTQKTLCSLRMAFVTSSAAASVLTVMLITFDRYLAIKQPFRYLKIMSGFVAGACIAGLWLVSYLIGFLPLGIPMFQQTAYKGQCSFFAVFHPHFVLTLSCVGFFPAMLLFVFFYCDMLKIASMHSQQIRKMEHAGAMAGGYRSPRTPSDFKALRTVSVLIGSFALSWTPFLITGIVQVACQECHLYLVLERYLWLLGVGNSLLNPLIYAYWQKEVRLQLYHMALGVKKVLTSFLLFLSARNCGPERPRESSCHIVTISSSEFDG
* = called active by the depositor. A selection: hits, their analogues and other compounds. The true share with any hit is near 3.5%.

Results for Cc1cc(=O)nc2c3ccccc3n(CC(=O)NCCCOC(C)C)n12 ?
MITF inh: 7.5; FBW7 act: 0.2; TEAD-YAP block: 3.0; GPR151 ag: 0.8

What do the screens show for `Cc1ccc(-c2nc3cc(NC(=O)c4cc(Br)ccc4Cl)ccc3o2)cc1Br`?
MITF inh: 0.4; FBW7 act: -0.4; TEAD-YAP block: 7.5; GPR151 ag: 6.1*; GPR151 conf act: 0.0; GPR119 ag: 9.0

How did CCOc1ccc(S(=O)(=O)n2cnc3ccccc32)cc1C do in these assays?
MITF inh: 8.7; FBW7 act: 0.3; TEAD-YAP block: 0.7; GPR151 ag: -0.3

What do the screens show for `COc1cc2c(C(=O)O)c(C)n(-c3ccccc3)c2c2ccccc12`?
MITF inh: -2.3; FBW7 act: 0.1; TEAD-YAP block: 13.8; GPR151 ag: 1.8

Results for Cc1cccc(C(=O)Nc2ccc(Br)cc2F)c1[N+](=O)[O-] ?
MITF inh: 0.9; FBW7 act: -0.1; TEAD-YAP block: -64.6; GPR151 ag: 1.4

Results for Cn1c(Nc2nc(C(=O)NCCN3CCOCC3)cs2)nc2ccccc21 ?
MITF inh: 15.4; FBW7 act: -0.1; TEAD-YAP block: 3.4; GPR151 ag: -0.8

What do the screens show for `COc1ccc(C2(NC(=O)c3snnc3C)CCCCC2)cc1`?
MITF inh: 1.2; FBW7 act: -0.1; TEAD-YAP block: 0.2; GPR151 ag: 20.4*; GPR151 conf act: 0.0; GPR119 ag: -1.1

What do the screens show for `Cc1ccc(NC(=O)CSc2ccc(-c3ccncc3)nn2)c(C)c1`?
MITF inh: 17.2; FBW7 act: 0.0; TEAD-YAP block: -0.7; GPR151 ag: -0.4

Results for COc1ccc(-c2noc(CNC(=O)Cc3ccc(OC)c(OC)c3)n2)cc1 ?
MITF inh: 6.3; FBW7 act: 0.8; TEAD-YAP block: 7.5; GPR151 ag: 5.1*; GPR151 conf act: -1.0; GPR119 ag: -15.5

What do the screens show for `FC(F)(F)c1cc(-c2ccccc2)n(-c2cc(N3CCCCC3)ncn2)n1`?
MITF inh: 3.3; FBW7 act: 0.1; TEAD-YAP block: -0.3; GPR151 ag: 5.4*; GPR151 conf act: -0.1; GPR119 ag: -7.9

What do the screens show for `COc1ccc(CN2CCCC(C(=O)NN)C2)cc1` (configuration not stated)?
MITF inh: 36.1; FBW7 act: -0.3; TEAD-YAP block: 0.3; GPR151 ag: -0.8

Results for N#Cc1ccccc1NC(=O)CN1CCNC(=O)C1 ?
MITF inh: 10.1; FBW7 act: 0.4; TEAD-YAP block: 0.5; GPR151 ag: 0.9

How did CCCCN(C)c1nc(N)c([N+](=O)[O-])c(N2CCOCC2)n1 do in these assays?
MITF inh: 0.1; FBW7 act: 0.0; TEAD-YAP block: 1.8; GPR151 ag: 4.8

What do the screens show for `CCn1c2ccccc2c2cc(CN3CCCN(C)CC3)ccc21`?
MITF inh: 40.2; FBW7 act: -0.2; TEAD-YAP block: -7.5; GPR151 ag: -0.2

How did O=C(N/N=C/c1ccc(O)cc1)c1cc(-c2ccc(Br)cc2)n[nH]1 do in these assays?
MITF inh: 8.4; FBW7 act: 0.0; TEAD-YAP block: 19.4; GPR151 ag: 0.3

How did O=C1Nc2ccc(Br)cc2C12Nc1ccccc1S2 (configuration not stated) do in these assays?
MITF inh: -7.9; FBW7 act: -0.1; TEAD-YAP block: -6.2; GPR151 ag: -0.5

Results for COC(=O)c1ccccc1-c1ccc(/C=C2/NC(=O)N(Cc3ccccc3F)C2=O)o1 ?
MITF inh: 23.1; FBW7 act: 0.2; TEAD-YAP block: -10.3; GPR151 ag: 0.1

Results for Cc1ccc(CN2C(=O)S/C(=C\c3ccc(O)cc3)C2=O)cc1 ?
MITF inh: 4.4; FBW7 act: 0.1; TEAD-YAP block: -5.2; GPR151 ag: 1.7

How did CCOCCn1ccc2c(OCC(=O)NCCOC)cccc2c1=O do in these assays?
MITF inh: 7.7; FBW7 act: 0.0; TEAD-YAP block: 0.3; GPR151 ag: 13.8*; GPR151 conf act: 0.9; GPR119 ag: 2.4

How did O=C(Nc1nc2c(s1)CCCC2)C1CN(c2nc3ccccc3s2)C1 do in these assays?
MITF inh: 3.4; FBW7 act: -0.3; TEAD-YAP block: -16.9; GPR151 ag: 9.8*; GPR151 conf act: -0.1; GPR119 ag: -0.7

How did O=C(CSc1nc2ccc(NC(=O)c3ccccc3Cl)cc2s1)Nc1ccccc1 do in these assays?
MITF inh: -2.2; FBW7 act: -0.2; TEAD-YAP block: -40.9; GPR151 ag: -0.2

Results for O=C(Nc1cccc(S(=O)(=O)NCc2ccco2)c1)c1cc(F)c(F)c(F)c1F ?
MITF inh: -5.9; FBW7 act: 0.0; TEAD-YAP block: 7.7; GPR151 ag: 4.9*; GPR151 conf act: -0.1; GPR119 ag: 4.2

How did COc1ccc(OCC(=O)NCCNC(=O)COc2ccc(OC)cc2)cc1 do in these assays?
MITF inh: -1.9; FBW7 act: 0.1; TEAD-YAP block: 11.9; GPR151 ag: 4.3

Results for COc1ccc(NC(=O)CCS(=O)(=O)c2ccc3c(c2)SCC(=O)N3)cc1OC ?
MITF inh: -4.1; FBW7 act: 0.0; TEAD-YAP block: -3.5; GPR151 ag: 0.5

How did O=c1c2c3c(sc2[nH]c(=S)n1-c1ccccc1)CN(Cc1ccccc1)CC3 do in these assays?
MITF inh: 2.1; FBW7 act: 0.2; TEAD-YAP block: 9.3; GPR151 ag: 5.3*; GPR151 conf act: 0.0; GPR119 ag: -5.6

How did O=[N+]([O-])c1ccc(N2CCN(c3ncnc4c3c(-c3ccccc3)cn4-c3ccc(Br)cc3)CC2)cc1 do in these assays?
MITF inh: -2.2; FBW7 act: -0.1; TEAD-YAP block: -1.8; GPR151 ag: 5.0*; GPR151 conf act: 0.5; GPR119 ag: 0.3

What do the screens show for `CCN(C(=O)Cc1nc(-c2ccc(OC)cc2)no1)c1ccccc1C`?
MITF inh: 6.0; FBW7 act: 0.1; TEAD-YAP block: 7.4; GPR151 ag: 8.9*; GPR151 conf act: 0.5; GPR119 ag: -5.9

Results for C=CCNC(=O)c1cc(S(=O)(=O)N2CCc3ccccc32)ccc1Sc1ccc(F)cc1 ?
MITF inh: 18.0; FBW7 act: 0.5; TEAD-YAP block: 7.2; GPR151 ag: -0.4

How did COc1cccc(/C=N/NC(=O)/C(=C\c2cccs2)NC(=O)c2ccccc2)c1O do in these assays?
MITF inh: -66.0; FBW7 act: -0.2; TEAD-YAP block: 15.5; GPR151 ag: 6.2*; GPR151 conf act: -0.3; GPR119 ag: -12.3

Screening results from PubChem.
